Of roughly 7,900 targets only a part is listed; those with a hit were picked by preference. About 0.6% of all pairs of compound and target were hits.
Assays:
Assay in all cases: log2 fold change, soluble protein after heating vs DMSO (PISA); higher = thermal stabilisation; K562 cells, 10 uM, 30 min; active = over 0.2 and 3.5 SD of the protein, either way, in both replicates (recomputed)
ZER1 = ZER1 (UniProt Q7Z7L7)
Method in brief: (§1)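 Quantification of soluble protein used TMTpro 16plex LC-MS/MS, with channel sums equalised. Samples were the supernatant after 21,000xg for 90 min of pooled aliquots from K562 cells (2×10^6 cells/mL) treated with 10 μM compound for 30 min, heated for 3 min over 48°C-58°C, and extracted in PBS with 0.5% NP-40 at 4°C. Values, from duplicates, describe thermal stability against control samples on a log2 fold-change scale.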

ZFAND5 = ZFAND5 (UniProt O76080)
ZFAND5, sequence (O76080 whole entry, looked up): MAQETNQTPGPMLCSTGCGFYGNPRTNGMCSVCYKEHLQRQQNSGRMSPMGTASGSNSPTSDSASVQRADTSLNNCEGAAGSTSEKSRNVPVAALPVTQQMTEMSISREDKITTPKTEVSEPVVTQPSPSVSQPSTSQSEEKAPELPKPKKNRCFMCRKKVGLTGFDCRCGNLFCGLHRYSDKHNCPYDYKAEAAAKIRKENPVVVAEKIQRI
Method in brief: as §1

ZFAND6 = ZFAND6 (UniProt Q6FIF0)
ZFAND6, sequence (Q6FIF0 whole entry, looked up): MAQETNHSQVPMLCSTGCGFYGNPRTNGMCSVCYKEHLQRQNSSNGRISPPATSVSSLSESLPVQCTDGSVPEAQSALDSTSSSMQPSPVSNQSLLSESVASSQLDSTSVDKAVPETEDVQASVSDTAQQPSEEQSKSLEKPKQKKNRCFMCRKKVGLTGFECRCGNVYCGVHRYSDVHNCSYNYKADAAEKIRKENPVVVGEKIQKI
Method in brief: as §1

ZFP91 = ZFP91 (UniProt Q96JP5)
Method in brief: as §1

ZFPL1 = ZFPL1 (UniProt O95159)
Method in brief: as §1

ZMAT2 = ZMAT2 (UniProt Q96NC0)
Method in brief: as §1

ZMYM1 = ZMYM1 (UniProt Q5SVZ6)
Method in brief: as §1

ZMYM3 = ZMYM3 (UniProt Q14202)
Method in brief: as §1

ZNF143 = ZNF143 (UniProt P52747)
Method in brief: as §1

ZNF217 = ZNF217 (UniProt O75362)
ZNF217, sequence (O75362 whole entry, looked up): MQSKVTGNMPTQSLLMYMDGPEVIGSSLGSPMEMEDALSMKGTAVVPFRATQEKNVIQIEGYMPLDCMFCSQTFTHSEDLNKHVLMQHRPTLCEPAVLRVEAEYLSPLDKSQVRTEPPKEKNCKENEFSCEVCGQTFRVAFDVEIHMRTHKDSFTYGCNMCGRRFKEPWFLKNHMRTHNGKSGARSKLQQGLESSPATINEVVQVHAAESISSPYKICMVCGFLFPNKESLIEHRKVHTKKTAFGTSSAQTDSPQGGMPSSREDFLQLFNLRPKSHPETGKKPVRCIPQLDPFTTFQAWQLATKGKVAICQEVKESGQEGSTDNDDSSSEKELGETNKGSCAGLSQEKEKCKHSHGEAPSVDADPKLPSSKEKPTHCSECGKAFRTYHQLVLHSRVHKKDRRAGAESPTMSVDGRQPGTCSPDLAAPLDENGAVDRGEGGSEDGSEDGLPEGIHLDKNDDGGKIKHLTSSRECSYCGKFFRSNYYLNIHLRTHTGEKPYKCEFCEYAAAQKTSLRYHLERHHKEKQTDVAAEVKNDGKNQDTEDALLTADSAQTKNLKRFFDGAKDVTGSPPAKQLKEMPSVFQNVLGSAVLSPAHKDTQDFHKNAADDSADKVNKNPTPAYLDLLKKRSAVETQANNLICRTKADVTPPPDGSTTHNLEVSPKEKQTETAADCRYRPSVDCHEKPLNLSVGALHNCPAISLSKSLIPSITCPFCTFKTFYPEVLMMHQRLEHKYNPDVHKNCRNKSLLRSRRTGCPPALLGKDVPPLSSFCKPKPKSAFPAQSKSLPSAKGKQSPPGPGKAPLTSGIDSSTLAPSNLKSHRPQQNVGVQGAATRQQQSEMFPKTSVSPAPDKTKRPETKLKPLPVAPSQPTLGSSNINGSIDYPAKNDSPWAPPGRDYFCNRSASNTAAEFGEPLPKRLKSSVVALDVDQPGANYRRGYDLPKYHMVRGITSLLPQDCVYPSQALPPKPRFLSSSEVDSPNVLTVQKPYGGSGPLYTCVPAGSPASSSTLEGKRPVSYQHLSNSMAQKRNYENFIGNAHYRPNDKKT
Method in brief: as §1

ZNF239 = ZNF239 (UniProt Q16600)
ZNF239, sequence (Q16600 whole entry, looked up): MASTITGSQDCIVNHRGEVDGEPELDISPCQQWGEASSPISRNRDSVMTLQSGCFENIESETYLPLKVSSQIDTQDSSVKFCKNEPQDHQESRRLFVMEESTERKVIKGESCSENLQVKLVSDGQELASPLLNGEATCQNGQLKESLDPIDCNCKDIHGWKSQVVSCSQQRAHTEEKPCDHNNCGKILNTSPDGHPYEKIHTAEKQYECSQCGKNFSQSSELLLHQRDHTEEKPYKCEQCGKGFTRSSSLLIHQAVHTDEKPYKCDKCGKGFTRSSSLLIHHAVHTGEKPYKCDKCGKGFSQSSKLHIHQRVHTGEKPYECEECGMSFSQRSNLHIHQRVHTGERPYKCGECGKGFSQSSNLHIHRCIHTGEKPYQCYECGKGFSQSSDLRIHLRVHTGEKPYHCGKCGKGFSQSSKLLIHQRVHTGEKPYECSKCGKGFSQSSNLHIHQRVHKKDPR
Method in brief: as §1

ZNF277 = ZNF277 (UniProt Q9NRM2)
Method in brief: as §1

ZNF579 = ZNF579 (UniProt Q8NAF0)
Method in brief: as §1

ZNF580 = ZNF580 (UniProt Q9UK33)
ZNF580, sequence (Q9UK33 whole entry, looked up): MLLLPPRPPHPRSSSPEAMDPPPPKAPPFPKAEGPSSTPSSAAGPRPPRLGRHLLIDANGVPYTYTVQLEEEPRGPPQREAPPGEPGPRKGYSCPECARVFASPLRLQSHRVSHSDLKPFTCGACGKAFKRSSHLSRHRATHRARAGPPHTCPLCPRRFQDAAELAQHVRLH
Method in brief: as §1

ZNF609 = ZNF609 (UniProt O15014)
Method in brief: as §1

ZNF622 = ZNF622 (UniProt Q969S3)
Method in brief: as §1

ZRANB2 = ZRANB2 (UniProt O95218)
Method in brief: as §1

ZEB2 = ZEB2 (UniProt O60315)
ZEB2, sequence (O60315 whole entry, looked up): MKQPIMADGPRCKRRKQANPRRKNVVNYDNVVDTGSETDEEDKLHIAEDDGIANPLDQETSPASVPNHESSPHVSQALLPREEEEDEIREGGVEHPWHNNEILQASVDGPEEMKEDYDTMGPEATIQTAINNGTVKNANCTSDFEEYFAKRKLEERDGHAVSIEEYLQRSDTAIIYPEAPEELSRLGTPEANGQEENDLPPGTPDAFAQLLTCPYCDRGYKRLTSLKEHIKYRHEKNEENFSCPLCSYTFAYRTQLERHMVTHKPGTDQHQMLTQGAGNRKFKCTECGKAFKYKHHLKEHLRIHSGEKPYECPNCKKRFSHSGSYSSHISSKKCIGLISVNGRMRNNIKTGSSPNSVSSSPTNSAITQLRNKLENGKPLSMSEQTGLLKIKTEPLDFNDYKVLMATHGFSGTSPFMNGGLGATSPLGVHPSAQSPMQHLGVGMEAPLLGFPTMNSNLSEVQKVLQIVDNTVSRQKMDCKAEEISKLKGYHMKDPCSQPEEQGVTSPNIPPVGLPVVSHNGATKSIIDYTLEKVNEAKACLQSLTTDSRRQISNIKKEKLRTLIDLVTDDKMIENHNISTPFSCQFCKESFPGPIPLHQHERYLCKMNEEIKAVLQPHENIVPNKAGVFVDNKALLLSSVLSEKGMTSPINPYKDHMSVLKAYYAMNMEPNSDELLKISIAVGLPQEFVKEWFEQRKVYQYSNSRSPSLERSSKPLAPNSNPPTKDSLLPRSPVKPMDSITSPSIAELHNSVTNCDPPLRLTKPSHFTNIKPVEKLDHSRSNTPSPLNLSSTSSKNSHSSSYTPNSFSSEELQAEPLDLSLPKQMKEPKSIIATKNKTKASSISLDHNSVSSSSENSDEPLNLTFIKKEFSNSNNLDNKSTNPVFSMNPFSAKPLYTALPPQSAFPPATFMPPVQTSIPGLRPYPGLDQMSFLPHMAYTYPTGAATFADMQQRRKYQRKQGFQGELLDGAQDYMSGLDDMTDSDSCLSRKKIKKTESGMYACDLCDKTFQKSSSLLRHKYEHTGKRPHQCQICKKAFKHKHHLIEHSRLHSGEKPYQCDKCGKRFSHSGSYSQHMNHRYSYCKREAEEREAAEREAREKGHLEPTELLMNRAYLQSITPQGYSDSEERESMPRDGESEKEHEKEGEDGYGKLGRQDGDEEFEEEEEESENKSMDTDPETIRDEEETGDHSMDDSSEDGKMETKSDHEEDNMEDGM
Method in brief: as §1

ZNF511 isoform 1 = ZNF511 isoform 1 (UniProt Q8NB15)
ZNF511 isoform 1, sequence (Q8NB15 whole entry, looked up, canonical isoform): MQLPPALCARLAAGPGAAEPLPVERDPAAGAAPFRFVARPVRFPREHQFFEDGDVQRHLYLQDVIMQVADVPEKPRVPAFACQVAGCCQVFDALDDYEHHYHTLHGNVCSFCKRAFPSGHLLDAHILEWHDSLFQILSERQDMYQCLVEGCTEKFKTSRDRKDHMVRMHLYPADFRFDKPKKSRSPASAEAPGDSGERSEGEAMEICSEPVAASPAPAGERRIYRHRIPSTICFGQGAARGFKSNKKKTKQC
Method in brief: as §1

ZNF512 = ZNF512 (UniProt Q96ME7)
ZNF512, sequence (Q96ME7 whole entry, looked up): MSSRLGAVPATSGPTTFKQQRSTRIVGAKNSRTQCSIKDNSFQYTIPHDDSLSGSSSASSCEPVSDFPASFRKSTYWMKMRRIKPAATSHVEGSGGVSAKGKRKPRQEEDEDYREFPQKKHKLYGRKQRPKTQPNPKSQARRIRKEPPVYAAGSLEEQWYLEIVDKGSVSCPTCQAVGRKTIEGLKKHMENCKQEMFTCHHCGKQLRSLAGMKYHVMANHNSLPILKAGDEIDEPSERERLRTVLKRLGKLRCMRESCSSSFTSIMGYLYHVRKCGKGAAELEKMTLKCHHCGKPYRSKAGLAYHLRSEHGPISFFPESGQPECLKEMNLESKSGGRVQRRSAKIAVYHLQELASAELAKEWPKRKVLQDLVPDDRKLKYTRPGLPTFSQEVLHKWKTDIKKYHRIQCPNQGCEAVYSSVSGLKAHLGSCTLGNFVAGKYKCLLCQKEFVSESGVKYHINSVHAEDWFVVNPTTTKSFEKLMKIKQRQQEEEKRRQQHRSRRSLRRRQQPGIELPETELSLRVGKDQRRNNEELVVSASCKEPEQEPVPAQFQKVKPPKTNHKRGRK
Method in brief: as §1

Measured: log2 fold change

ZER1, sequence (Q7Z7L7 whole entry, looked up): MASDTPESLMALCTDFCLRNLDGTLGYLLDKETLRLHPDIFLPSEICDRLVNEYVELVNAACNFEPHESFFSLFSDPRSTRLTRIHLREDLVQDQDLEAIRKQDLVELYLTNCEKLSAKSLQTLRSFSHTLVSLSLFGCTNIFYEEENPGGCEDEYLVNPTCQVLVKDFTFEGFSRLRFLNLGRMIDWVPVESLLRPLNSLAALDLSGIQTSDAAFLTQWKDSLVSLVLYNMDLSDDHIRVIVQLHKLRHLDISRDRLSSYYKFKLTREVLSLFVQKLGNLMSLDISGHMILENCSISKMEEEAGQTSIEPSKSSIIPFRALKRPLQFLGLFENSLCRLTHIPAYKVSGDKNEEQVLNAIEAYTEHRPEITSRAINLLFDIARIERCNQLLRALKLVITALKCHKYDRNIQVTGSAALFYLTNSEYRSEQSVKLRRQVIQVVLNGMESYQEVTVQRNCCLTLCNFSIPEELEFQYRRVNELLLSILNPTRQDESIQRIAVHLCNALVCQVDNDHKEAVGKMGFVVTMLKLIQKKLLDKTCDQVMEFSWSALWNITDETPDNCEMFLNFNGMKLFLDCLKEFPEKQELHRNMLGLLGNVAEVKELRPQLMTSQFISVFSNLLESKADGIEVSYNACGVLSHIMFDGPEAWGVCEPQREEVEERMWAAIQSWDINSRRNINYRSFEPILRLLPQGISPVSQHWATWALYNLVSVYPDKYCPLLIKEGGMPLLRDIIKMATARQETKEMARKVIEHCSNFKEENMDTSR

Cc1cccc(CC(=O)N2CCc3c2ccc(-c2cn(C)c4ncnc(N)c24)c3F)n1
inactive: ZER1 0.369 | ZFAND5 -0.032 | ZFAND6 -0.014 | ZFP91 -0.037 | ZFPL1 -0.041 | ZMAT2 -0.037 | ZMYM1 -0.036 | ZMYM3 -0.121 | ZNF143 0.027 | ZNF217 0.008 | ZNF239 0 | ZNF277 0.045 | ZNF579 -0.101 | ZNF580 -0.045 | ZNF609 -0.22 | ZNF622 -0.019 | ZRANB2 -0.065

Nc1ccccc1NC(=O)c1ccc(CNC(=O)OCc2cccnc2)cc1 [entinostat]
inactive: ZEB2 -0.03 | ZER1 0.049 | ZFAND5 -0.031 | ZFAND6 -0.007 | ZFP91 -0.054 | ZFPL1 -0.03 | ZMAT2 0.081 | ZMYM1 -0.012 | ZMYM3 -0.073 | ZNF143 -0.012 | ZNF217 0.075 | ZNF239 -0.023 | ZNF511 isoform 1 -0.078 | ZNF579 -0.036 | ZNF580 0 | ZNF609 -0.061 | ZNF622 -0.007 | ZRANB2 -0.024

O=C(Nc1nc2ccccc2n1CCN1CCOCC1)c1cccc([N+](=O)[O-])c1 [IRAK-1-4 Inhibitor I]
inactive: ZEB2 0.02 | ZER1 0.025 | ZFAND5 0.057 | ZFAND6 0.032 | ZFP91 -0.134 | ZFPL1 0.021 | ZMAT2 0.11 | ZMYM1 0.006 | ZMYM3 0.057 | ZNF143 0.108 | ZNF217 0.052 | ZNF239 0.154 | ZNF277 -0.346 | ZNF579 -0.096 | ZNF580 0.051 | ZNF609 -0.031 | ZNF622 0.004 | ZRANB2 -0.008

O=C(CCCCCCNC(=O)c1cnc(N(c2ccccc2)c2ccccc2Cl)nc1)NO [citarinostat]
inactive: ZER1 0.192 | ZFAND5 0 | ZFAND6 -0.081 | ZFP91 -0.053 | ZFPL1 0.046 | ZMAT2 0.085 | ZMYM1 -0.07 | ZMYM3 -0.033 | ZNF143 0.033 | ZNF217 -0.004 | ZNF277 0.306 | ZNF511 isoform 1 0.054 | ZNF579 -0.089 | ZNF580 -0.013 | ZNF609 0.083 | ZNF622 -0.011 | ZRANB2 -0.031

CNCc1ccc(-c2[nH]c3cc(F)cc4c3c2CCNC4=O)cc1 [rucaparib]
active: ZFAND6 -0.241
inactive: ZER1 -0.271 | ZFAND5 -0.012 | ZFP91 0.113 | ZFPL1 0.021 | ZMAT2 -0.206 | ZMYM1 0.331 | ZMYM3 0.049 | ZNF143 -0.008 | ZNF217 -0.025 | ZNF277 0 | ZNF511 isoform 1 -0.006 | ZNF579 0.01 | ZNF580 0.136 | ZNF609 -0.034 | ZNF622 -0.194 | ZRANB2 -0.034

COC(=O)N[C@@H](C)CNc1nccc(-c2cn(C(C)C)nc2-c2cc(Cl)cc(NS(C)(=O)=O)c2F)n1 [encorafenib]
inactive: ZER1 0.01 | ZFAND5 -0.047 | ZFAND6 -0.019 | ZFP91 0.038 | ZFPL1 -0.026 | ZMAT2 0.106 | ZMYM1 0.082 | ZMYM3 -0.032 | ZNF143 0.014 | ZNF217 -0.054 | ZNF277 -0.259 | ZNF511 isoform 1 -0.03 | ZNF579 -0.187 | ZNF580 0.143 | ZNF609 -0.082 | ZNF622 0.01 | ZRANB2 -0.066

Cc1ccc(-n2nc(C(C)(C)C)cc2NC(=O)Nc2ccc(OCCN3CCOCC3)c3ccccc23)cc1 [doramapimod]
inactive: ZEB2 0.032 | ZER1 -0.163 | ZFAND5 0.106 | ZFAND6 0.017 | ZFP91 0.109 | ZFPL1 -0.098 | ZMAT2 -0.024 | ZMYM1 0.003 | ZMYM3 -0.009 | ZNF143 0.01 | ZNF217 -0.027 | ZNF239 0.069 | ZNF277 0.123 | ZNF579 0.11 | ZNF580 0.165 | ZNF609 0.036 | ZNF622 0.009 | ZRANB2 -0.014

Cc1cc(Nc2cc(CN3CCOCC3)c3nc(C)c(Cc4ccc(Cl)cc4F)n3n2)n[nH]1 [gandotinib]
inactive: ZER1 -0.269 | ZFAND5 0.066 | ZFAND6 -0.004 | ZFP91 0.214 | ZFPL1 0.011 | ZMAT2 -0.014 | ZMYM1 0.305 | ZMYM3 0.051 | ZNF143 0.025 | ZNF217 -0.098 | ZNF239 -0.267 | ZNF277 0.041 | ZNF579 0.036 | ZNF580 0.041 | ZNF609 -0.073 | ZNF622 0.075 | ZRANB2 0.064

CON(C)C(=O)N1N=C(c2cc(F)ccc2F)S[C@@]1(CCCN)c1ccccc1 [filanesib]
inactive: ZEB2 0.025 | ZER1 -0.006 | ZFAND5 0.073 | ZFAND6 -0.111 | ZFP91 0.183 | ZFPL1 -0.001 | ZMAT2 -0.084 | ZMYM1 0.067 | ZMYM3 0.012 | ZNF143 0.024 | ZNF217 -0.045 | ZNF239 0.051 | ZNF511 isoform 1 0.019 | ZNF579 0.181 | ZNF580 0.152 | ZNF609 0.049 | ZNF622 -0.101 | ZRANB2 0

CN1CCC(CNc2ccc3ncc(-c4cccc(OC(F)(F)F)c4)n3n2)CC1
inactive: ZER1 -0.172 | ZFAND5 -0.068 | ZFAND6 -0.037 | ZFP91 0.171 | ZFPL1 -0.085 | ZMAT2 0.008 | ZMYM1 0.086 | ZMYM3 0.035 | ZNF143 -0.109 | ZNF217 -0.081 | ZNF239 -0.063 | ZNF277 0.077 | ZNF579 0.103 | ZNF580 0.054 | ZNF609 -0.134 | ZNF622 0.03 | ZRANB2 0.01

O=C1NC(=NCc2cccs2)S/C1=C\c1ccc2ncccc2c1
inactive: ZER1 -0.016 | ZFAND5 -0.015 | ZFAND6 0.077 | ZFP91 -0.007 | ZFPL1 0.01 | ZMAT2 -0.063 | ZMYM1 0.113 | ZMYM3 0 | ZNF143 -0.028 | ZNF217 0.007 | ZNF239 0.117 | ZNF277 0.019 | ZNF511 isoform 1 0.087 | ZNF512 0.102 | ZNF579 -0.051 | ZNF609 -0.025 | ZNF622 0.07 | ZRANB2 -0.059

CS(=O)(=O)c1ccc(-c2cnc(N)c(C(=O)Nc3ccccc3)n2)cc1
inactive: ZEB2 0.025 | ZER1 0.034 | ZFAND5 -0.035 | ZFAND6 -0.036 | ZFP91 -0.072 | ZFPL1 -0.045 | ZMAT2 -0.127 | ZMYM1 0.026 | ZMYM3 0.023 | ZNF143 -0.014 | ZNF217 -0.037 | ZNF239 -0.06 | ZNF511 isoform 1 -0.022 | ZNF579 0.019 | ZNF580 -0.231 | ZNF609 0.021 | ZNF622 0.066 | ZRANB2 -0.013

O=C(CCCCCCC(=O)Nc1ccccc1)NO [vorinostat]
inactive: ZER1 0.055 | ZFAND5 -0.047 | ZFAND6 0.04 | ZFP91 0.013 | ZFPL1 -0.053 | ZMAT2 -0.019 | ZMYM1 -0.02 | ZMYM3 0.073 | ZNF143 0.037 | ZNF217 0.056 | ZNF239 0.275 | ZNF277 -0.022 | ZNF579 -0.032 | ZNF580 -0.064 | ZNF609 -0.128 | ZNF622 -0.049 | ZRANB2 -0.03

NC(=O)c1cnc(N[C@@H]2CCCC[C@@H]2N)nc1Nc1cccc(-n2nccn2)c1
inactive: ZER1 -0.001 | ZFAND5 0.084 | ZFAND6 0.089 | ZFP91 -0.001 | ZFPL1 0.054 | ZMAT2 0.079 | ZMYM1 -0.123 | ZMYM3 0.11 | ZNF143 -0.106 | ZNF217 -0.053 | ZNF239 -0.092 | ZNF277 0.067 | ZNF511 isoform 1 -0.066 | ZNF512 -0.005 | ZNF579 0.067 | ZNF609 0.015 | ZNF622 -0.002 | ZRANB2 0.002

C[C@@H](N)c1ccc(C(=O)Nc2ccnc3[nH]ccc23)cc1
inactive: ZER1 -0.055 | ZFAND5 -0.021 | ZFAND6 0.031 | ZFP91 0.154 | ZFPL1 -0.006 | ZMAT2 -0.012 | ZMYM1 0.016 | ZMYM3 0.045 | ZNF143 -0.118 | ZNF217 -0.013 | ZNF239 0.022 | ZNF277 0.315 | ZNF511 isoform 1 -0.105 | ZNF512 0.45 | ZNF579 0.102 | ZNF609 0.033 | ZNF622 0 | ZRANB2 -0.043

CS(=O)(=O)N1CCN(Cc2cc3nc(-c4cccc5[nH]ncc45)nc(N4CCOCC4)c3s2)CC1 [pictilisib]
inactive: ZER1 0.085 | ZFAND5 0.007 | ZFAND6 0.063 | ZFP91 -0.07 | ZFPL1 0.173 | ZMAT2 0.01 | ZMYM1 -0.018 | ZMYM3 -0.022 | ZNF143 -0.06 | ZNF217 -0.038 | ZNF239 -0.249 | ZNF277 -0.249 | ZNF579 0.02 | ZNF580 -0.037 | ZNF609 0.107 | ZNF622 0.144 | ZRANB2 0.01
